# Assay outcomes deposited in PubChem by several laboratories.
# SENP8 block-1: blocks human SENP8 cleavage of Nedd8 substrate. Q96LD8. recombinant SENP8, Nedd8 substrate fluorescence. 360,000 compounds, 0.64% hits. AID 602440. inhibition, % at 20 µM; in the data active = inhibition mostly above about 40%, no sharp cut-off; inactive = mostly below about 27%
# Target sequence (Q96LD8 whole entry, looked up): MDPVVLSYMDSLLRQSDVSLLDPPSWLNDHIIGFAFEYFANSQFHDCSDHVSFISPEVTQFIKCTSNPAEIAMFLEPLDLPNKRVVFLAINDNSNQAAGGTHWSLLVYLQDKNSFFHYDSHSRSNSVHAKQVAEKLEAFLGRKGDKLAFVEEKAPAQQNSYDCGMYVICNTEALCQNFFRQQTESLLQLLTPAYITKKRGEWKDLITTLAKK
# LGR2 inh: blocks bursicon-induced cAMP signaling via Drosophila LGR2; HEK293 LGR2, CRE-luciferase, bursicon-stimulated, 4 h; inhibition, % at 9.99 µM; 380,000 compounds, 0.35% hits; AID 720647;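 active = drop in luminescence signal, shown as inhibition above about 50% in the replicate tests, limit read from the data, passing the limit was not always enough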;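 note: agonist challenge used bursicon conditioned medium at about half maximal strength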
# HSP90 refold inh: blocks HSP90-mediated luciferase refolding in reticulocyte lysate | Rabbit reticulocyte lysate, luciferase refolding luminescence, 3 h | inhibition, % at 5.6 µM | 290,000 compounds, 0.91% hits | AID 1789;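 active = inhibition above the screen-wide mean plus 3 SD, computed separately per campaign, cut at about 16% in these data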;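 note: 0% = DMSO wells and 100% = 60 µM geldanamycin wells; inhibitors lower the luminescence because luciferase stays unfolded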
# SENP6 inh: inhibitors of human SENP6 protease | Q9GZR1 | Recombinant SENP6 catalytic domain, aminoluciferin luminescence | AID 2599 | inhibition, % at 10 µM | 330,000 compounds, 1.8% hits;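 active = inhibition above about 50% at the single tested dose, limit read from the data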;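 note: plate controls were DMSO wells with enzyme for no effect and DMSO wells lacking enzyme for full effect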
# Target sequence (Q9GZR1 628-1112 limits assumed): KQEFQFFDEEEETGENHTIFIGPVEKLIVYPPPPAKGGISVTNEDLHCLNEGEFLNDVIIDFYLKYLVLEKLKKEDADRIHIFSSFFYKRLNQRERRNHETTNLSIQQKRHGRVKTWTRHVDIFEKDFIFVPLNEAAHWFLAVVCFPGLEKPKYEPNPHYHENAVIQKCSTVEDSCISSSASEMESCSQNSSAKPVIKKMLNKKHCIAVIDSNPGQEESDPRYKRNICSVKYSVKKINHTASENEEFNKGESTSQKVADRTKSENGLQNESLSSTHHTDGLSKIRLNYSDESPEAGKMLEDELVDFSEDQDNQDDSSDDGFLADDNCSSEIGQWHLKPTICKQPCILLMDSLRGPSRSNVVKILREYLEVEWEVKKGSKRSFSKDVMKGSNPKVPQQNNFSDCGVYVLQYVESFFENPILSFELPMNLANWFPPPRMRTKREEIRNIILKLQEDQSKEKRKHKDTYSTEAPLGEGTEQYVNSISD
# SENP7 block: SENP7 protease inhibition; Q9BQF6; recombinant SENP7, Z-RLRGG-aminoluciferin luminescence, 40 min; inhibition, % at 5 µM; 330,000 compounds, 1.5% hits;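 active = inhibition above about 50% at the single test dose, limit read from the data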;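 note: plate controls were DMSO with enzyme for no effect and no enzyme buffer wells for full effect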
# SENP8 block-2: SENP8 protease inhibition. Q96LD8. purified SENP8, Z-RLRGG-aminoluciferin cleavage, luminescence. inhibition, % at 10 µM. 330,000 compounds, 1.2% hits; in the data active = inhibition above about 50%
# SENP8 confirm: human SENP8 inhibition, confirmed. Recombinant SENP8, Z-RLRGG-aminoluciferin luminescence, 60 min. 6,200 compounds, 40% hits. AID 488912. shares compounds with SENP7 block. inhibition, % at 12.5 µM;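 active = mean inhibition across replicates above about 50%, limit read from the data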
# SENP6 confirm: confirmation of human SENP6 protease inhibitors; shares compounds with SENP7 block; AID 488915; recombinant SENP6, Z-RLRGG-aminoluciferin luminescence; inhibition, % at 12.5 µM; 6,200 compounds, 58% hits
# SENP7 confirm: human SENP7 inhibition, confirmed. shares compounds with SENP7 block. 6,200 compounds, 69% hits. inhibition, % at 12.5 µM. recombinant SENP7, Z-RLRGG-aminoluciferin luminescence, 40 min
# Casp3 select: selectivity test for SENP inhibitors: human caspase-3 inhibition; 6,200 compounds, 60% hits; inhibition, % at 12.5 µM; AID 488918; shares compounds with SENP7 block; purified caspase-3, Z-DEVD-aminoluciferin luminescence, 60 min;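 active = mean inhibition above about 50%, limit read from the data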;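 note: plate controls were enzyme with DMSO for no effect and wells without caspase-3 for full effect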
# Luc interf: counter-screen for SENP inhibitors: luminescence interference; 6,200 compounds, 39% hits; Pre-incubated SENP8/Z-RLRGG-aminoluciferin, luciferase luminescence interference; shares compounds with SENP7 block; inhibition, % at 12.5 µM;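 active = mean inhibition above about 50% when retested at one dose, limit read from the data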;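 note: plate controls were DMSO wells with completed reaction for no effect and substrate without enzyme for full effect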
# The depositor's hits bear a star; i = inactive; . = no result shown. This is a sample that favours compounds with a hit; in the whole collection about 2.3% have one here.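 Rule for the calls, unless noted: active = mean inhibition above about 50% in the one-dose retest (limit read from the data); inactive = the rest.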
SMILES,SENP8 block-1,LGR2 inh,HSP90 refold inh,SENP6 inh,SENP7 block,SENP8 block-2,SENP8 confirm,SENP6 confirm,SENP7 confirm,Casp3 select,Luc interf
COc1ccc2cc(C(=O)NCc3ccco3)c(=O)oc2c1,i,.,0.1,-11.5,-4.7,-6.9,.,.,.,.,.
COc1ccc(Cl)cc1NC(=S)NNC(=O)c1cccs1,-36.3,7.9,0.6,85.6*,81.3*,65.7*,-2.0,-0.2,14.4,-1.6,26.8
O=C(N/N=C/C(Cl)=C/c1ccccc1)c1ccncc1,-4.6,-10.2,1.0,4.0,-0.8,-1.7,.,.,.,.,.
N#C/C(=N/Nc1ccc([N+](=O)[O-])cc1)C(=N)N1CCCCC1,29.8,-94.9,0.5,.,.,.,.,.,.,.,.
O=C(Nc1ccccc1)c1cc2ccccc2o1,24.5,.,13.0,97.0*,97.7*,94.7*,95.7*,98.1*,102.5*,97.3*,97.6*
COc1ccccc1CN1[C@H](CO)[C@H]2c3ccccc3N(C(=O)c3ccc(F)cc3)C[C@H]21,.,14.3,.,.,.,.,.,.,.,.,.
Cn1c(C(=O)Nc2ccc3c(c2)OCCO3)cc2sccc21,-13.2,-18.0,3.8,74.0*,79.1*,70.3*,85.7*,84.7*,96.9*,69.7*,74.2*
Cc1ccc2[nH]c(=O)c(CN(CC3CCCO3)S(=O)(=O)c3c(C)ccc4nsnc34)cc2c1 (stereo not drawn),10.9,6.6,3.8,1.9,3.6,4.9,.,.,.,.,.
Cc1nn(Cc2ccccc2Cl)c(C)c1C(=O)NCCN1C(=O)S/C(=C\c2ccccc2)C1=O,6.7,1.5,-2.8,-9.0,65.8*,-1.9,-10.9,-3.8,-2.3,-2.3,-7.8
COc1ccc(-c2nnc(-c3ccc(F)cc3)o2)cc1,-96.5,-39.4,1.7,57.8*,68.8*,56.5*,8.5,8.7,12.4,1.2,8.2
O=C(COc1ccc(Cl)cc1)Nc1cccc(-c2ccc(N3CCOCC3)nn2)c1,-5.7,-82.0,.,54.3*,68.2*,11.8,11.9,19.5,22.8,14.5,0.2
CCCC1=NN(c2ccc([N+](=O)[O-])cc2)C(=O)/C1=C/N(C)C,21.1,-3.8,0.4,97.9*,98.9*,94.5*,94.9*,95.4*,101.2*,96.4*,96.0*
CCC(=O)N1C[C@@H](C)[C@@H](OC)CN(C)C(=O)c2ccc(NC(=O)C3CCOCC3)cc2OC[C@H]1C,.,-5.0,.,.,.,.,.,.,.,.,.
COc1ccc(/C=N/OC(=O)Nc2ccccc2OC)cc1,18.5,-8.3,5.5,42.5,81.0*,72.0*,19.8,86.6*,22.0,83.1*,33.3
O=C(Cc1ccccc1F)Nc1ccc(SC(F)F)cc1,18.8,-69.8,-4.1,60.7*,43.3,25.6,5.0,2.0,53.2*,18.5,28.5
Cc1ccc(Cl)cc1NC(=O)c1ocnc1C,12.2,.,-0.8,-3.0,8.4,-6.7,.,.,.,.,.
O=C(CCn1c(=O)oc2ccccc21)NCCN1CCc2ccccc2C1,10.8,.,-1.7,-7.6,12.0,-0.5,.,.,.,.,.
COc1ccccc1C(=O)NC(=O)Nc1cccc(Cl)c1,20.5,-69.7,3.9,79.4*,85.4*,81.6*,43.7,36.3,40.3,42.5,29.6
COc1cc(OC)cc(C(=O)NC(C(=O)Nc2ccc3c(c2)OCCO3)C(C)C)c1 (stereo not drawn),16.2,-5.9,.,0.2,0.7,2.2,.,.,.,.,.
Cc1ccc(NC(=O)Nn2cnnc2)cc1Cl,14.7,6.0,-8.0,-9.5,2.2,-1.9,.,.,.,.,.
O=C(Nc1ccccc1)c1ccc(CSc2ncccn2)cc1,15.5,.,-0.7,88.8*,91.3*,85.4*,71.6*,86.5*,95.9*,90.3*,27.7
Cc1noc(C)c1NC(=O)N(C)C[C@H]1Oc2ncc(C#CC(C)C)cc2C(=O)N([C@H](C)CO)C[C@H]1C,.,-14.3,.,.,.,.,.,.,.,.,.
CCOc1ccc(C(=O)C(CCC(CN(C)C)C(=O)c2ccc(OCC)cc2)CN(C)C)cc1 (stereo not drawn),11.4,36.8,-0.2,.,.,.,.,.,.,.,.
O=C(Nc1ccc2c(c1)CCC2)c1cccc(OC(F)F)c1,15.9,-91.0,.,78.6*,75.4*,67.9*,60.9*,68.0*,90.7*,54.7*,68.9*
O=C(c1ccccc1)c1cc2ccc(O)cc2oc1=O,-150.9,.,-3.7,95.3*,98.4*,95.8*,97.6*,98.8*,102.3*,97.9*,95.5*
SMILES,SENP8 block-1,LGR2 inh,HSP90 refold inh,SENP6 inh,SENP7 block,SENP8 block-2,SENP8 confirm,SENP6 confirm,SENP7 confirm,Casp3 select,Luc interf
c1ccc(-c2cn3ccccc3n2)cc1,-441.9,-27.6,.,.,.,.,.,.,.,.,.
Cc1ccc(S(=O)(=O)Nc2ccc3c(c2)CC(=O)N([C@H](C)CO)C[C@@H](C)[C@H](CN(C)C(=O)Nc2ccc(C(F)(F)F)cc2)O3)cc1,.,0.3,.,.,.,.,.,.,.,.,.
O=C(O)CSc1nnc2n(-c3ccccc3)c(=O)c3ccccc3n12,6.9,-5.9,-1.9,-12.7,1.4,-2.3,.,.,.,.,.
Cc1noc(NS(=O)(=O)c2ccc(NC(=O)Nc3ccc(Cl)c(Cl)c3)cc2)c1C,20.9,.,-2.4,86.2*,15.7,81.7*,89.0*,89.0*,95.0*,50.7*,85.4*
COc1ccc(-c2cc3ccc(OCC(N)=O)cc3oc2=O)cc1OC,-323.0,4.3,-4.8,-12.2,-22.6,-21.0,.,.,.,.,.
O=C(Nc1ccccc1)c1ccc2c(c1)OCCO2,28.8,.,4.8,93.1*,85.3*,77.4*,-23.1,77.1*,96.7*,91.9*,83.9*
Cc1ccc(S(=O)(=O)NCC[C@@H]2CC[C@H](NC(=O)c3cnccn3)[C@H](CO)O2)cc1,.,-0.7,.,.,.,.,.,.,.,.,.
N#Cc1ccsc1NC(=O)COC(=O)c1cc(Br)ccc1O,-69.8,-12.9,-1.4,94.6*,84.9*,88.7*,75.4*,81.8*,86.6*,70.4*,22.9
COc1ccc(C(=O)CNc2ccccc2Br)cc1,21.0,-17.4,7.8,58.0*,9.3,47.4,19.1,63.9*,61.4*,36.2,6.2
Cc1c(O)ccc(C(=O)CN2CCN(c3ccc(F)cc3)CC2)c1O,-41.2,4.3,6.2,7.0,8.5,-0.5,.,.,.,.,.
CCc1ccc(OC(=O)Nc2ccccc2)cc1,4.5,-30.6,-2.9,86.2*,37.6,78.1*,91.1*,90.8*,98.5*,82.3*,78.3*
CCOC(=O)c1csc(Nc2nc3ccc(F)cc3s2)n1,-4.7,.,0.8,58.0*,3.1,-18.4,1.3,-2.4,12.4,6.0,2.1
